Molecules are shown by their SMILES. Activity calls are given as the source filed them. Unless noted, how the calls were made is not given here.

For test [1], the system named is Wnt5a (protein binding on small-molecule microarray). Briefly: Wnt5a binders on small-molecule microarray, primary screen, biophysical, 635/667 nm fluorescence (AID 1142).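 Further: fluorescence read at 667 nm with signal to noise per printed feature.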 The settings on record: 635 nm fluorescence, higher = more signal.
A short description of test [2]: cell viability in Huh7 cells, primary screen, cytotoxicity control for HCV replication inhibitor project, CellTiter-Glo luminescence, basal, 48 h (AID 1143).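 Further: Huh7 hepatoma cells carrying a hepatitis C replication reporter with no stimulus; test concentration not given here.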 Conditions: Huh7 HCV replicon, higher = more signal, called active from +8 up or from −8 down.
A short description of test [3]: P. aeruginosa biofilm formation inhibitors, primary screen, PAO1 strain, BacTiter-Glo luminescence, LB-PBS (AID 1144). The settings on record: 12 h, higher = more signal.
Test [4] is described as follows: CREB reporter modulators without forskolin, primary screen, cell-based, PC12, CRE-LacZ reporter, unstimulated (AID 1145). The settings on record: no forskolin, luminescence, 4.5 h, higher = more signal, called active from +8 up or from −8 down.
Test [5] in a line: CREB reporter modulators under forskolin, primary screen, cell-based, PC12, CRE-LacZ reporter, forskolin-stimulated (AID 1146).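 Further: PC12 cells with 6xCRE LacZ reporter stimulated by forskolin 10 µM; beta-galactosidase reporter signal reflecting CREB driven transcription.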 The settings on record: luminescence, 4.5 h, higher = more signal, called active from +8 up or from −8 down.
The target of test [6] is Streptavidin (Streptomyces avidinii) (UniProt P22629). Kind of test: streptavidin binders on small-molecule microarray, primary screen, artefact control for SMM compound annotation, biophysical, 635/667 nm fluorescence (AID 1147).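 Further: signal reflects streptavidin binding to arrayed compounds as a control protein.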 The settings on record: streptavidin binding, higher = more signal.
Sequence of Streptavidin (Streptomyces avidinii) (P22629 whole entry, looked up): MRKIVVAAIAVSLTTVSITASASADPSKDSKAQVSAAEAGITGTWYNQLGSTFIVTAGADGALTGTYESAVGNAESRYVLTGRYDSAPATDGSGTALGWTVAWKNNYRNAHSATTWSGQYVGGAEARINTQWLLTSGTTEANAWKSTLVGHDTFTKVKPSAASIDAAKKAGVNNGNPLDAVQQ
The nature of test [7]: small-molecule binders of probe aInhba, primary screen, biochemical, small-molecule microarray, 635/667 nm fluorescence (AID 1148).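 Further: score merges 667nm spot fluorescence with signal-to-noise for antibody binding to printed compounds.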 Conditions: higher = more signal.
In test [8] the target is Torsin-1A (Homo sapiens) (UniProt O14656). Kind of test: torsin A binders from cell lysate, primary screen, small-molecule microarray, wild-type, 635/667 nm (AID 1149). Conditions: COS7 hTOR1A-WT lysate, 635 nm fluorescence, higher = more signal.
Sequence of Torsin-1A (Homo sapiens) (O14656 whole entry, looked up): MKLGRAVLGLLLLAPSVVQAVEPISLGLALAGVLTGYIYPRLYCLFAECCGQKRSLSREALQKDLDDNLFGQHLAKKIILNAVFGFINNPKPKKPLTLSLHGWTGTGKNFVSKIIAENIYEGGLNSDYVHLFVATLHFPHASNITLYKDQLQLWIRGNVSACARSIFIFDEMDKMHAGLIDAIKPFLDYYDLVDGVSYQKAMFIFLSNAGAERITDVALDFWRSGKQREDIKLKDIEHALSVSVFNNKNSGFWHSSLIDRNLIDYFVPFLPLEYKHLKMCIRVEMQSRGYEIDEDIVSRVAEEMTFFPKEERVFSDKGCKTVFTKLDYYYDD
For test [9] the target is unchanged. Kind of test: small-molecule binders of mutant TOR1A in lysate, primary screen, cell lysate, small-molecule microarray, COS7 lysate, 635/667 nm fluorescence (AID 1150).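 Further: score pools 667 nm emission and signal to noise measuring lysate protein binding.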 The settings on record: COS7 hTOR1A mutant lysate, 635 nm fluorescence, higher = more signal.
Test [10] relates to Sonic hedgehog protein (Shh). Briefly: small-molecule binders of Shh protein, primary screen, biochemical, small-molecule microarray, 635/667 nm fluorescence (AID 1151).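 Further: Shh protein binding to compounds spotted on small-molecule microarray slides; score combines spot fluorescence intensity with signal-to-noise across triplicate slides.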 Conditions: small-molecule microarray binding, 635 nm fluorescence; higher = more signal.
Test [11] is described as follows: E. coli DRC41 culture turbidity changes, primary screen, E. coli filamentation inducer project, strain DRC41, OD650, 48 h (AID 1152).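 Further: E. coli MC1000 strain DRC41 lacking acrAB efflux pump and sulA.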 Conditions: E. coli DRC41 (acrAB sulA), higher = more signal, called active from +8 up or from −8 down.
Test [12] in a line: small-molecule binders of probe aLefty1, primary screen, biochemical, small-molecule microarray, 635/667 nm fluorescence (AID 1153).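 Further: score merges spot fluorescence with signal-to-noise ratio from the scanned slide images.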 Conditions: higher = more signal.
Test [13] is described as follows: PSAC antagonists in infected red cells, primary screen, cell-based, P. falciparum Indochina, OD700, 1 h (AID 1154). The settings on record: P. falciparum Indochina infected RBC osmotic lysis, higher = more signal, called active from +8 up or from −8 down.
Test [14] is described as follows: PSAC antagonists in infected red cells, primary screen, cell-based, P. falciparum Indochina, OD700, 2 h (AID 1155).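 Further: lysis reports solute entry through the parasite surface anion channel PSAC; channel blockers reduce lysis of infected cells.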 Conditions: P. falciparum Indochina infected erythrocytes, osmotic lysis OD700; higher = more signal, called active from +8 up or from −8 down.
Test [15] is described as follows: osmotic lysis modulators in infected erythrocytes, primary screen, PSAC antagonist project, cell-based, P. falciparum Indochina, OD700, 3 h (AID 1156). The settings on record: higher = more signal, called active from +8 up or from −8 down.
A short description of test [16]: PSAC antagonists in infected red cells, primary screen, cell-based, P. falciparum Indochina, OD700, 18 h (AID 1157). The settings on record: P. falciparum Indochina infected erythrocytes, osmotic lysis OD700, 18 h; higher = more signal, called active from +8 up or from −8 down.
The nature of test [17]: modulators of S6 phosphorylation in cells, primary screen, cell-based, A549, cytoblot, luminescence, serum-stimulated (AID 1158).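 Further: serum-stimulated A549 lung adenocarcinoma cells; signal is phosphorylated S6 detected by cytoblot immunostaining with HRP secondary.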 Conditions: A549 phospho-S6 cytoblot, 5 h, higher = more signal.
For test [18], the target named is NADPH oxidase 2 (Homo sapiens) (UniProt P04839). Kind of test: NOX2-dependent H2O2 signal modulators, primary screen, NOX inhibitor project, cell-based, HEK293-NOX2, PMA-stimulated, Amplex Red fluorescence (AID 1159). Further: test concentration not given here. The settings on record: 45 min, higher = more signal, called active from +8 up or from −8 down.
Sequence of NADPH oxidase 2 (Homo sapiens) (P04839 whole entry, looked up): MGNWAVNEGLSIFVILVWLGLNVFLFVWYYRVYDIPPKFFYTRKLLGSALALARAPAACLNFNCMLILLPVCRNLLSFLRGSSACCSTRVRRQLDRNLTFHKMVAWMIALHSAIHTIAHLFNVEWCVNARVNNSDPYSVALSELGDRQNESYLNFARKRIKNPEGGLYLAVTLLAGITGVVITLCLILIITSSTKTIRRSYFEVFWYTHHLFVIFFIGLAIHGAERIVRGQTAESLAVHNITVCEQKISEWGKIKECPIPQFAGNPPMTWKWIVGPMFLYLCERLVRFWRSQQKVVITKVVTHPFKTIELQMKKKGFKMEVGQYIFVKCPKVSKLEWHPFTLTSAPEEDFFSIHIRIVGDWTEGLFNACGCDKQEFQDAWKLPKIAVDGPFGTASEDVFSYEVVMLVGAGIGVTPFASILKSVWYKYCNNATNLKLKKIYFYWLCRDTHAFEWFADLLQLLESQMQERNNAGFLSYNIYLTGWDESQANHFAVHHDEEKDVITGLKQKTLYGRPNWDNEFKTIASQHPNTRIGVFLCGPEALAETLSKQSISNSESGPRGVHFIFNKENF
Test [19] deals with NADPH oxidase 4 (Homo sapiens) (UniProt Q9NPH5). Briefly: NOX4-dependent H2O2 signal modulators, primary screen, NOX inhibitor project, cell-based, HEK293-NOX4, tetracycline-induced, Amplex Red fluorescence (AID 1160). Conditions: 45 min, higher = more signal, called active from +8 up or from −8 down.
Sequence of NADPH oxidase 4 (Homo sapiens) (Q9NPH5 whole entry, looked up): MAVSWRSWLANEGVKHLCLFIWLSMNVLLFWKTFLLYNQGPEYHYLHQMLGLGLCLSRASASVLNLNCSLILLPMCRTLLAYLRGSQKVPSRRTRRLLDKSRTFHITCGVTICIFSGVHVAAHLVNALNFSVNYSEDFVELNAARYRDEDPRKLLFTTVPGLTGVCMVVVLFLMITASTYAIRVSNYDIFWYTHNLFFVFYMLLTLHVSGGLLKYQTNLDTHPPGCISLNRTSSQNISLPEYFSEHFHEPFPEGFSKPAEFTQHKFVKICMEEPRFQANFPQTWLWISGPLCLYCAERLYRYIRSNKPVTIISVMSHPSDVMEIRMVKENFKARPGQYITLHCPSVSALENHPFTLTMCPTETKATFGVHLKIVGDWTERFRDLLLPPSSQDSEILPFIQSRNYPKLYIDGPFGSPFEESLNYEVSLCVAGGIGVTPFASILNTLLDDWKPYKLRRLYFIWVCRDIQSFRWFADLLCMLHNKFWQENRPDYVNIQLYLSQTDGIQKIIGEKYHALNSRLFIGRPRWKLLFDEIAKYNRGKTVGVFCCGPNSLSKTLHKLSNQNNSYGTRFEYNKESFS
Test [20] concerns the target NADPH oxidase 5 (Homo sapiens) (UniProt Q96PH1). Briefly: NOX5-dependent H2O2 signal modulators, primary screen, NOX inhibitor project, cell-based, HEK293-NOX5, Amplex Red fluorescence (AID 1161). Conditions: HEK293-NOX5, ionomycin, 45 min, higher = more signal.

Sequence of NADPH oxidase 5 (Homo sapiens) (Q96PH1 whole entry, looked up): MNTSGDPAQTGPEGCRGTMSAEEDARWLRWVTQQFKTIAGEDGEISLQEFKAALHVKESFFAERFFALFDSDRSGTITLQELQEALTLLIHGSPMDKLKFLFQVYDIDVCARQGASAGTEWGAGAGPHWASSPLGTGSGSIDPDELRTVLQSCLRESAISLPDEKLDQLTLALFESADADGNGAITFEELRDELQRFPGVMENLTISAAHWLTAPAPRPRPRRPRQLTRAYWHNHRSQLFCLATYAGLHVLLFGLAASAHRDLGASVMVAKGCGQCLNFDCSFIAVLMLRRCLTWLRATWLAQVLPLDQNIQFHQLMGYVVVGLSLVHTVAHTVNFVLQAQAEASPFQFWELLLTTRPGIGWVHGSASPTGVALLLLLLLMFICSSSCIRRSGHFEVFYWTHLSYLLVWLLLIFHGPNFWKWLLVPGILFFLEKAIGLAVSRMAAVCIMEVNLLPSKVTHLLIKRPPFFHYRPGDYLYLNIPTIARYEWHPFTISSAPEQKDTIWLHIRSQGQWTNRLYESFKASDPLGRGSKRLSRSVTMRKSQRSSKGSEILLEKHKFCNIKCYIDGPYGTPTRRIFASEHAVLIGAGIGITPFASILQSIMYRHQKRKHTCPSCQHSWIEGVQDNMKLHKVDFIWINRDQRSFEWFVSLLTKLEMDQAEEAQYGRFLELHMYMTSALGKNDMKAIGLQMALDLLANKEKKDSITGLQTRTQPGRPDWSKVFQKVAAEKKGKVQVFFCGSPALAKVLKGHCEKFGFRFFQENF

In the case of `COC(=O)[C@@]1(Cc2ccc(F)cc2)[C@H]2c3cc(C(=O)N(C)C)n(CCc4ccc(O)c(OC)c4)c3C[C@H]2CN1C(=O)c1ccccc1`, the composite z-score in test [1] is 2.23; in test [6], 0.637; in [7], 1.62; with Torsin-1A (Homo sapiens) [8], 0.334; with Torsin-1A (Homo sapiens) [9], 0.234; in [10], -0.804. In [12], this molecule gave a composite z-score of 1.63. Besides, the z-score was 0.462 (inactive) in [2]; -0.0301 (inactive) in [3]; 0.783 (inactive) in test [4]; 0.15 (inactive) in test [5]; -1.22 (inactive) in test [11]; -0.951 (inactive) in [13]. In addition, the z-score in test [14] is 0.236 (inactive); in test [15], -0.722 (inactive); in test [16], 0.667 (inactive); in test [17] it was -0.824; in test [18], -0.0241 (inactive); in [19] it was -0.627 (inactive). The z-score in test [20] was -0.245.

`C[N+](C)(C)CCCCCCNC(=O)[C@H]1C[C@H]2C(=O)NCC(=O)N2[C@H]1c1ccc(O)cc1`: the composite z-score in test [1] was 0.119; in [6] it was -0.337; in [7], -0.354; with Torsin-1A (Homo sapiens) [8] it was 0.261; in the test with Torsin-1A (Homo sapiens) [9] it was 0.349; in [10], 2.09. In addition, the composite z-score in test [12] is -0.455. The z-score in test [2] is -0.274 (inactive); in test [3], 0.0567 (inactive); in test [4], -1.35 (inactive); in test [5] it was 0.444 (inactive); in test [11] it was 0.16 (inactive); in test [13], 1.76 (inactive). Further, the z-score is 0.682 (inactive) in [14]; -1.2 (inactive) in test [15]; -0.0189 (inactive) in [16]; -0.217 in test [17]; 0.446 (inactive) in [18]; 0.256 (inactive) in test [19]. In test [20], the z-score was 0.328.

Turning to `CC(C)N1CC=CC23O[C@@H]4C=CCOC(=O)[C@@H]4[C@H]2C(=O)N(CCCO)[C@@H]3C1=O` (stereo not given in full), the composite z-score in test [1] is -0.26; in test [6] it was -0.941; in test [7], -0.182; in the test with Torsin-1A (Homo sapiens) [8] it was 1.12; with Torsin-1A (Homo sapiens) [9] it was 0.874; in test [10], -0.182. The composite z-score in test [12] is -0.14. Also, the z-score in test [2] was -5.24 (inactive); in test [3], -2.47 (inactive); in test [4], -1.31 (inactive); in test [5] it was -0.931 (inactive); in test [11], 2.97 (inactive); in test [13] it was 1.08 (inactive). Besides, the z-score in [14] is 0.0983 (inactive); in test [15] it was 0.976 (inactive); in test [16], -0.137 (inactive); in [17], 1.89; in test [18], 0.0484 (inactive); in [19] it was -1.52 (inactive). Further, the z-score in test [20] is -1.36.

Regarding `C[C@@H]1ON(c2ccc(C(=O)OC(C)(C)C)cc2)[C@H](c2ccc(O)cc2)[C@H]1C(=O)N1C(=O)OC[C@H]1Cc1ccccc1`, the composite z-score is 0.218 in test [1]; 0.922 in test [6]; -0.0552 in test [7]; 0.438 in the test with Torsin-1A (Homo sapiens) [8]; 0.616 in the test with Torsin-1A (Homo sapiens) [9]; 0.596 in [10]. The molecule also came in with a composite z-score in test [12] of 0.119. Further, the z-score in test [2] was -2.96 (inactive); in [3] it was 0.133 (inactive); in [4], 1.22 (inactive); in test [5], 0.419 (inactive); in [11], -0.476 (inactive); in test [13], 3.71 (inactive). Besides, the z-score was 0.709 (inactive) in test [14]; -0.348 (inactive) in test [15]; 0.87 (inactive) in test [16]; 0.363 in [17]; -0.394 (inactive) in [18]; -0.43 (inactive) in test [19]. The z-score in test [20] was -0.209.

The values are drawn from PubChem BioAssay.
